# Measurements as given in PubChem BioAssay (EPA / NIEHS).
# Calls of active or inactive are those of the source. Rule for the calls: active = hit-call score of the fitted dose curve at least 0.9, where 1 is the maximum; inactive = score below 0.9.
# Read-out: Vascular cell adhesion molecule 1 (VCAM1), VCAM1 (gene 7412)
# Assay: BSK_LPS_VCAM1: BioMAP Diversity Plus: LPS Assay for Vascular cell adhesion molecule 1 (VCAM1) Biomarker Activity (AID 2283086)
# Conditions: primary human HUVEC with PBMC; actives raise or lower the signal
# Protocol: BSK_LPS is a cell-based, multiplexed-readout assay that uses umbilical vein endothelium and peripheral blood mononuclear cells, a human vascular primary cell co-culture, with measurements taken at 24 hours after chemical dosing in a 96-well plate.BSK_LPS_VCAM1 is an assay component measured in the BSK_LPS assay. It measures VCAM-1 antibody related to regulation of gene expression using ELISA technology.Data from the assay component BSK_LPS_VCAM1 was analyzed into 1 assay endpoint. This assay endpoint, BSK_LPS_VCAM1, was analyzed with bidirectional fitting relative to DMSO as the negative control and baseline of activity. Using a type of binding reporter, gain or loss-of-signal activity can be used to understand changes in the signaling as they relate to the gene VCAM1. Furthermore, this assay endpoint can be referred to as a primary readout, because this assay has produced multiple assay endpoints where this one serves a signaling function. To generalize the intended target to other relatable targets, this assay endpoint is annotated to the cell adhesion molecules intended target family, where the subfamily is Immunoglobulin CAM.
# The levels of cell surface (or secreted, indicated by the prefix "s") biomarker endpoints were measured by ELISA. Overt cytotoxicity to cells in confluent adherent cultures (all systems other than the BT system) was assessed by measuring total protein levels using sulforhodamine B (SRB) staining in parallel cultures at the time of biomarker measurements, indicated as SRB endpoints. For proliferation assays for adherent cell types, individual cell types are cultured at sub-confluence and relative cell numbers quantified by SRB staining at time points optimized for each system (48 h: 3C and CASM3C systems; 72 h: BT and HDF3CGF systems; 96 h: SAg system). SRB was performed by staining cells with 0.1% SRB after fixation with 10% TCA and reading wells at 560 nm.Viability and proliferation of PBMC (T cells) was quantified by Alamar Blue reduction for the SAg and BT systems. For PBMC viability (referred to as PBMC Cytotoxicity within the assay endpoint names), cells were plated (75,000/well in a 96-well plate) and then chemical samples added for 1 h before addition of activators, SEB and TSST-1 (20 ng/mL final concentration each). Cells were incubated for 90 h. Then, Alamar Blue (20 uL/well) (Invitrogen, Cat DAL1100) was added for 6 h, and the plates were read with a fluorescence microplate reader at 546/580 nm (excitation/emission). For PBMC proliferation, cells were plated and activated as above but incubated for only 16 h prior to addition of Alamar Blue. Plates were read after 6 h.
Compound,outcome,AC50
CCSC(=O)N1CCCCCC1,inactive,
CCOc1cc(C(C)(C)C)ccc1C1COC(c2c(F)cccc2F)=N1 (stereo not given),,31.4 µM (active)
CCCCOCN(C(=O)CCl)c1c(CC)cccc1CC,,28.2 µM (active)
Cc1c(COC(=O)[C@@H]2[C@H](/C=C(\Cl)C(F)(F)F)C2(C)C)cccc1-c1ccccc1,inactive,
CC(C)Nc1nc(Cl)nc(NC(C)C)n1,inactive,
N#CN=C1SCCN1Cc1ccc(Cl)nc1,inactive,
CN=C=S,inactive,
CCCC(=NOCC)C1=C(O)CC(CC(C)SCC)CC1=O (stereo not given),inactive,
CC1(C)CON(Cc2ccccc2Cl)C1=O,inactive,
CCNC(=O)NC(=O)C(C#N)=NOC,inactive,
Nc1c(Cl)c(Cl)nc(C(=O)O)c1Cl,inactive,
CSC(=O)c1c(C(F)F)nc(C(F)(F)F)c(C(=O)SC)c1CC(C)C,inactive,
N#Cc1c(Cl)cccc1Cl,inactive,
CCOc1nc(F)cc2nc(S(=O)(=O)Nc3c(Cl)cccc3Cl)nn12,inactive,
CN/C(=N\[N+](=O)[O-])NCc1cnc(Cl)s1,inactive,
CC1(C)CCC(=Cc2ccc(Cl)cc2)C1(O)Cn1cncn1 (stereo not given),inactive,
COP(=O)(OC)O/C(C)=C/C(=O)N(C)C,inactive,
COP(=S)(OC)Oc1ccc([N+](=O)[O-])c(C)c1,,31.5 µM (active)
CCOP(=S)(OCC)Oc1nc(Cl)n(C(C)C)n1,inactive,
O=c1n(Cl)c(=O)n(Cl)c(=O)n1Cl,inactive,

Compound,outcome,AC50
COCC(=O)N(c1c(C)cccc1C)C(C)C(=O)OC (stereo not given),inactive,
CC(C)C1(C)N=C(c2ncccc2C(=O)O)NC1=O (stereo not given),inactive,
COC(=O)NC(=S)Nc1ccccc1NC(=S)NC(=O)OC,inactive,
COc1ccc(-c2ccccc2)cc1NNC(=O)OC(C)C,inactive,
Cc1nc(N(C)C)nc(OC(=O)N(C)C)c1C,inactive,
CCOC(=O)C(C)OC(=O)c1cc(Oc2ccc(C(F)(F)F)cc2Cl)ccc1[N+](=O)[O-] (stereo not given),inactive,
COc1cc(Cl)c(OC)cc1Cl,inactive,
COP(=S)(OC)SCn1nnc2ccccc2c1=O,,20 µM (active)
CC(C)Oc1cccc(NC(=O)c2ccccc2C(F)(F)F)c1,inactive,
COC(=O)N(C(=O)N1CO[C@@]2(C(=O)OC)Cc3cc(Cl)ccc3C2=N1)c1ccc(OC(F)(F)F)cc1,inactive,
CC(C)(C)C(=O)C(Oc1ccc(Cl)cc1)n1cncn1 (stereo not given),inactive,
CS(=O)(=O)c1cc(C(F)(F)F)ccc1C(=O)c1cnoc1C1CC1,inactive,
CCN(CC)C(=O)C(C)Oc1cccc2ccccc12 (stereo not given),inactive,
Cc1cnc(C2=NC(C)(C(C)C)C(=O)N2)c(C(=O)O)c1 (stereo not given),inactive,
Nc1cnn(-c2ccccc2)c(=O)c1Cl,inactive,
Clc1nc(Cl)nc(Nc2ccccc2Cl)n1,inactive,
CCC(C)n1c(=O)[nH]c(C)c(Br)c1=O (stereo not given),inactive,
CCOc1nc(C(Cl)(Cl)Cl)ns1,inactive,
COC(=O)c1c(C(F)F)nc(C(F)(F)F)c(C2=NCCS2)c1CC(C)C,inactive,
CO/N=C(/C1=NOCCO1)c1ccccc1Oc1ncnc(Oc2ccccc2Cl)c1F,inactive,
